The text below walks through data of the supplement of paper PMC8975748.

Where a name gives a salt, the structure may show the parent alone. ± gives the standard deviation of the averaged measurements.

Assay [1] relates to Saccharomyces cerevisiae BY4741 SeMeCo community. The assay is described as follows: mean cell size (pixel area) (pixels); higher = larger cells. As to conditions: 10 µM; 24 h; SM minimal medium. In a few lines: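 A fluorescent Saccharomyces cerevisiae BY4741 community carrying four plasmids was used, with each plasmid complementing one auxotrophy and bearing a fluorescent marker. An overnight preculture at OD600 = 1.0 was diluted to OD600 = 0.3, and 70 µl went into 384-well plates acoustically predosed with drug (final 10 µM) in SM medium for 24 h. After paraformaldehyde fixation, cells were imaged by automated confocal microscopy and analysed in Harmony, giving the mean cell pixel area per well. Each value is the average of 3 replicates. Same SeMeCo high-content imaging drug screen: Selleck FDA-approved drugs at 10 µM, 24 h in SM medium, 384-well plates, 3 replicates.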

Assay [2] shares this test system. Description: z-score of prototroph abundance vs DMSO median; higher = larger share of this subpopulation than in DMSO controls. As to conditions: 10 µM; 24 h; SM minimal medium; subpopulation (auxotrophy): Prototroph. In a few lines: (§1)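 Subpopulation abundance was reported as a z-score against the median of vehicle wells. The Saccharomyces cerevisiae BY4741 community, carrying four plasmids that each restored one auxotrophy and encoded a distinct fluorescent protein, was grown 24 h in minimal SM medium in 384-well plates holding library drugs at 10 µM final. Cells were paraformaldehyde-fixed and imaged by automated confocal microscopy, with single-auxotroph fluorescent strains used for thresholds and autofluorescence correction.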

The test system is the same in assay [3]. The assay is described as follows: z-score of subpopulation abundance vs DMSO median, subpopulation auxotrophic for L; higher = larger share of this subpopulation than in DMSO controls. To be noted: 10 µM; 24 h; SM minimal medium; subpopulation (auxotrophy): L. The procedure, abridged: as §1
For assay [4] the test system is unchanged. Description: z-score of subpopulation abundance vs DMSO median, subpopulation auxotrophic for U; higher = larger share of this subpopulation than in DMSO controls. To be noted: 10 µM; 24 h; SM minimal medium; subpopulation (auxotrophy): U. In a few lines:
as §1

Assay [5] has the same test system. Description: z-score of subpopulation abundance vs DMSO median, subpopulation auxotrophic for H; higher = larger share of this subpopulation than in DMSO controls. As to conditions: 10 µM; 24 h; SM minimal medium; subpopulation (auxotrophy): H. The procedure, abridged:
as §1

Assay [6] has the same test system. The assay is described as follows: z-score of subpopulation abundance vs DMSO median, subpopulation auxotrophic for LU; higher = larger share of this subpopulation than in DMSO controls. As to conditions: 10 µM; 24 h; SM minimal medium; subpopulation (auxotrophy): LU. The procedure, abridged: as §1
Assay [7] has the same test system. The assay is described as follows: z-score of subpopulation abundance vs DMSO median, subpopulation auxotrophic for LM; higher = larger share of this subpopulation than in DMSO controls. As to conditions: 10 µM; 24 h; SM minimal medium; subpopulation (auxotrophy): LM. The procedure, abridged:
as §1

Assay [8] has the same test system. The assay is described as follows: z-score of subpopulation abundance vs DMSO median, subpopulation auxotrophic for HM; higher = larger share of this subpopulation than in DMSO controls. As to conditions: 10 µM; 24 h; SM minimal medium; subpopulation (auxotrophy): HM. The procedure, abridged:
as §1

For assay [9] the test system is unchanged. The assay is described as follows: z-score of subpopulation abundance vs DMSO median, subpopulation auxotrophic for HU; higher = larger share of this subpopulation than in DMSO controls. To be noted: 10 µM; 24 h; SM minimal medium; subpopulation (auxotrophy): HU. The procedure, abridged: as §1
For assay [10] the test system is unchanged. Description: z-score of subpopulation abundance vs DMSO median, subpopulation auxotrophic for UM; higher = larger share of this subpopulation than in DMSO controls. To be noted: 10 µM; 24 h; SM minimal medium; subpopulation (auxotrophy): UM. In a few lines: as §1
Assay [11] shares this test system. The assay is described as follows: z-score of subpopulation abundance vs DMSO median, subpopulation auxotrophic for HL; higher = larger share of this subpopulation than in DMSO controls. As to conditions: 10 µM; 24 h; SM minimal medium; subpopulation (auxotrophy): HL. The procedure, abridged:
as §1

The test system is the same in assay [12]. Description: z-score of subpopulation abundance vs DMSO median, subpopulation auxotrophic for HLM; higher = larger share of this subpopulation than in DMSO controls. As to conditions: 10 µM; 24 h; SM minimal medium; subpopulation (auxotrophy): HLM. The procedure, abridged:
as §1

For assay [13] the test system is unchanged. The assay is described as follows: z-score of subpopulation abundance vs DMSO median, subpopulation auxotrophic for HUM; higher = larger share of this subpopulation than in DMSO controls. As to conditions: 10 µM; 24 h; SM minimal medium; subpopulation (auxotrophy): HUM. The procedure, abridged: as §1
Assay [14] shares this test system. Description: z-score of subpopulation abundance vs DMSO median, subpopulation auxotrophic for LUM; higher = larger share of this subpopulation than in DMSO controls. As to conditions: 10 µM; 24 h; SM minimal medium; subpopulation (auxotrophy): LUM. The procedure, abridged: as §1
Assay [15] has the same test system. Description: z-score of subpopulation abundance vs DMSO median, subpopulation auxotrophic for HLUM; higher = larger share of this subpopulation than in DMSO controls. As to conditions: 10 µM; 24 h; SM minimal medium; subpopulation (auxotrophy): HLUM. The procedure, abridged: as §1
Assay [16] has the same test system. Description: z-score of subpopulation abundance vs DMSO median, subpopulation auxotrophic for M; higher = larger share of this subpopulation than in DMSO controls. To be noted: 10 µM; 24 h; SM minimal medium; subpopulation (auxotrophy): M. In a few lines:
as §1

`OC(CCCN1CCCCC1)(c1ccccc1)c1ccccc1` [Diphenidol HCl] yielded a mean cell size in assay [1] of 12.4 ± 0.41. Besides, the “z-score of prototroph abundance” value in [2] was -0.42. The “z-score of subpopulation abundance” value in [3] was -0.41; in [4], 0.63; in assay [5] it was -0.38; in assay [6] it was 0.23; in assay [7], -0.56; in assay [8] it was 0.03. For the same compound, the “z-score of subpopulation abundance” value in assay [9] is 0.48; in assay [10], 1.63; in [11] it was -0.42; in assay [12], -0.07; in assay [13], 0.78; in assay [14], -0.35. For the same compound, the “z-score of subpopulation abundance” value in assay [15] was -0.39.

For the compound `O=c1n(CCCN2CCN(c3cccc(Cl)c3)CC2)nc2ccccn12` [Trazodone HCl], the “z-score of prototroph abundance” value in assay [2] is -0.06. The “z-score of subpopulation abundance” value was 2.19 in assay [16]; -1.59 in [3]; -0.97 in assay [6]; -0.41 in [7]; 0.92 in [8]; 0.33 in assay [9]. Further, the “z-score of subpopulation abundance” value in assay [10] is 0.22; in assay [11], -0.82; in assay [12], 0.04; in [14] it was -0.51; in assay [15], -0.57.

As to `CCC[C@@H]1C[C@@H](C(=O)N[C@@H]([C@H]2O[C@H](SC)[C@H](OP(=O)(O)O)[C@@H](O)[C@H]2O)[C@H](C)Cl)N(C)C1` [Clindamycin Phosphate], the mean cell size in assay [1] was 12 ± 0.22. Besides, the “z-score of subpopulation abundance” value in assay [16] was 0.65; in assay [3], -0.86; in [4] it was 0.48; in assay [5], -0.77; in assay [7] it was 0.11; in [10], 1.19. Moreover, the “z-score of subpopulation abundance” value was -0.71 in [11], -0.65 in assay [12] and -0.47 in assay [15].

With `COc1ccnc(C[S+]([O-])c2nc3cc(-n4cccc4)ccc3[nH]2)c1C` (stereo not given) [Ilaprazole sodium], in assay [1], the mean cell size was 12.7 ± 0.23. Besides, in assay [2], the “z-score of prototroph abundance” value was -0.81. Besides, the “z-score of subpopulation abundance” value is 1.1 in [16]; 1.32 in assay [3]; 5.12 in assay [5]; -0.87 in [6]; 1.43 in assay [7]; 1.14 in assay [8]. Moreover, the “z-score of subpopulation abundance” value is -0.9 in assay [9]; -1.01 in assay [10]; 6.22 in assay [11]; 0.43 in [13]; 0.43 in assay [14]; 0.94 in [15].

Take `CCCCC(F)(F)[C@@]1(O)CC[C@H]2[C@@H](CC(=O)[C@@H]2CCCCCCC(=O)O)O1` [Lubiprostone]: in assay [2], the “z-score of prototroph abundance” value came to 1.04. Besides, the “z-score of subpopulation abundance” value was -0.11 in [16]; -1.05 in [3]; 0.27 in assay [4]; -0.12 in assay [5]; -0.53 in [6]; -1.08 in assay [7]. Also, the “z-score of subpopulation abundance” value in assay [9] was -0.05; in [10], -0.29; in assay [11], -0.29; in assay [13], -1.08; in [14], -0.67; in [15] it was -0.37.

With `C[C@@H](NCCCc1cccc(C(F)(F)F)c1)c1cccc2ccccc12` [Cinacalcet HCl], in assay [1], the mean cell size was determined as 12.17 ± 0.037. Further, the “z-score of subpopulation abundance” value in assay [16] is 0.31; in [3], 2.8; in [4], -1.21; in [6] it was 0.1; in assay [7], 3.33; in assay [9], -1.71. In addition, the “z-score of subpopulation abundance” value was -0.3 in assay [10], 1.05 in [11], -0.21 in assay [13] and 2.57 in assay [14].

In the case of `CCC[C@@H]1C[C@@H](C(=O)N[C@@H]([C@H]2O[C@H](SC)[C@H](O)[C@@H](O)[C@H]2O)[C@@H](C)O)N(C)C1` [Lincomycin Hydrochloride Monohydrate], the mean cell size in [1] was 12.3 ± 0.19. Moreover, the “z-score of prototroph abundance” value in assay [2] was -0.67. The “z-score of subpopulation abundance” value is 0.19 in [16]; -0.54 in [5]; 0.94 in [6]; -0.56 in assay [7]; 0.41 in assay [9]; 0.42 in assay [10]. Also, the results for the “z-score of subpopulation abundance” value in assay [11], in [13] and in assay [15] were -0.46, -0.11 and 0.63, respectively.

With `CC1(C)S[C@@H]2[C@H](NC(=O)Cc3ccccc3)C(=O)N2[C@H]1C(=O)O` [Benzathine penicilline], the “z-score of prototroph abundance” value in assay [2] stood at 0.52. Moreover, the “z-score of subpopulation abundance” value in [16] is -0.52; in assay [3], -0.58; in assay [4] it was -0.09; in assay [5], 0.18; in [6], -0.74; in [7] it was -0.93. Further, the “z-score of subpopulation abundance” value in assay [8] was -0.76; in assay [9] it was 0.01; in assay [10], -0.06; in assay [11] it was -0.03; in assay [12], 0.37; in [14], -0.44. The “z-score of subpopulation abundance” value in assay [15] was 0.29.
